Assay outcomes from PubChem BioAssay.
GPT2 inh: GPT2 alanine aminotransferase inhibition; hit rate 0.25% among 100,000; AID 1671188; Q8TD30; Potency, µM (titrated, usually from 57.7 µM), for the others: top-dose activity change, negative = inhibition, usual class: inhibitors; Recombinant GPT2, coupled pyruvate oxidase/HRP Amplex Red fluorescence; note: nearly all actives have a fitted effect of over 60% in size
Target sequence (Q8TD30 whole entry, looked up): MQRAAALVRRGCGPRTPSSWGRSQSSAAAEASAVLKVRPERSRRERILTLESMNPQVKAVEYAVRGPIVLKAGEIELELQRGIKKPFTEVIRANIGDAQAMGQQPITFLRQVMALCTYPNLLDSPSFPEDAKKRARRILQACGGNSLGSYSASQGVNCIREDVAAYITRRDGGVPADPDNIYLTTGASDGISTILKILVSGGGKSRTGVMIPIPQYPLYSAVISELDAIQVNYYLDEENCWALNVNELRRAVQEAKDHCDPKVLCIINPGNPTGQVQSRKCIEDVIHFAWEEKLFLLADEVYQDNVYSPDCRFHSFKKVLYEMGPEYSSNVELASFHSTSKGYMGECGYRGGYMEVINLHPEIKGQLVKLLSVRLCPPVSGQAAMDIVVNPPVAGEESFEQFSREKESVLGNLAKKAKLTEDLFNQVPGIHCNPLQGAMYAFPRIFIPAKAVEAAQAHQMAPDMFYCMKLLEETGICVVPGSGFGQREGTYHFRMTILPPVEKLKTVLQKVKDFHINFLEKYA
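Fluorescence read-out: pyruvate from GPT2 turnover coupled to pyruvate oxidase, HRP and Amplex Red (0.2mM ThPP, 0.2U/mL PO and HRP, 50uM Amplex final). Substrates 250uM a-KG, 2mM L-alanine; enzyme 10ng/uL; 30 min RT.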
hNpr1 antagonist: blocks ANP-stimulated signaling of human Npr1 receptor | HEK293 hNpr1 GloSensor cGMP, ANP-stimulated luminescence | Potency, µM (top dose mostly 46.3 µM), for the others: top-dose activity change, negative = inhibition, hits mostly inhibitors | hit rate 1.6% among 76,000; calls by dose curve; note: nearly all actives have a fitted effect of over 60% in size
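HEK293 cells stably expressing human Npr1 and cGMP GloSensor pGS-40F, loaded 2 h with 2% GloSensor reagent, given compound 30 min at room temperature. Luminescence read before and 20 min after 0.1 nM hNppA.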
HEK cytotox: cytotoxic compounds in HEK 293 cells; Potency, µM (highest dose often 115 µM), without a hit: at the highest dose activity change, negative = cytotoxicity, actives largely listed as inhibitors; hit rate 6.6% among 94,000; HEK 293 viability, ATP luminescence (CellTiter-Glo), 48-72 h; AID 1345083; note: nearly all actives have a fitted effect of over 60% in size
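250 HEK 293 cells/well; compound by pintool; incubated 48 or 72 hr at 37 degree Celsius; CellTiter-Glo added, 10 min RT, luminescence imaged.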
Luciferase inh: Photinus pyralis luciferase inhibition; Potency, µM (series often up to 115 µM), most hits filed as inhibitors; purified P. pyralis luciferase, luminescence, biochemical; P08659; hit rate 2.5% among 76,000; AID 1347043; note: nearly all actives have a fitted effect of over 65% in size
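Luminescence read by CCD imager after adding enzyme (10nM final) to wells holding compound, titrated in qHTS. Substrates 10uM each D-luciferin and ATP; buffer 50mM Tris acetate pH 7.5, 10mM Mg acetate, Tween-20, BSA.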
3T3 cytotox: cytotoxic compounds in NIH 3T3 cells; NIH 3T3 viability, CellTiter-Glo ATP luminescence, 48-72 h; Potency, µM (series often up to 96.7 µM), for inactives: top-dose activity change, negative = cytotoxicity, actives largely listed as inhibitors; hit rate 4.3% among 94,000; AID 1345082; note: nearly all actives have a fitted effect of over 55% in size
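Cytotoxicity is measured as loss of cellular ATP: NIH 3T3 cells (400/well) are exposed to compound for 48 or 72 hr at 37 °C, then CellTiter-Glo luminescence is imaged after 10 min at room temperature.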
An asterisk follows results filed as active; i = inactive; ? = inconclusive; / = no result shown; [ ] = remark or other dose. An excerpt weighted towards active compounds, which were near 10% of everything screened. Unless noted, calls come from the whole dose curve; as a rule, active = well fitted curve in the direction sought with a large enough effect; inconclusive = small, poorly fitted or top-dose-only effect, or another doubt; inactive = no such curve, though single readings can be large; an effect the other way counts as inactive or inconclusive. % is set by controls: 0 for no effect and ±100 for the full control effect; potency is the fitted concentration of half-maximal effect.

SMILES	GPT2 inh	hNpr1 antagonist	HEK cytotox	Luciferase inh	3T3 cytotox
COc1ccc([C@H]2C[C@@H](O)[C@@H](O)[C@@H]2NCc2ccccc2)cc1	i	?	-23%[172 µM]	i	1%[174 µM]
CN(C)C(=O)C1CCN(Cc2ccccc2-c2cccnc2)CC1	-10%[88.5 µM]	/	-7%[172 µM]	/	-5%[138 µM]
O=C(N[C@H]1[C@H](O)[C@H](O)C[C@@H]1c1ccc(C(F)(F)F)cc1)c1ccc2c(c1)OCCO2	-6%[88.5 µM]	0%[70.6 µM]	?	?	100µM*
Cn1cccc1CN1CCC2(C1)C(=O)Nc1ccccc12 (centres undefined)	i	6%[70.6 µM]	?	i	100µM*
CCCNC(=O)C1c2ccccc2C(=O)N(C2CCCCC2)C12CCCCC2 (centres undefined)	0%	2%	40µM*	i	?
COc1cccc(-c2ccc3c(n2)CN(Cc2ccc(F)cc2)C(=O)CO3)c1	i	?	89µM*	i	?
Cc1cccc(-c2nocc2CCC(=O)NC2CCN(Cc3ccccc3)CC2)c1	2%	-19%	?	32µM*	?
CCc1nc2c(c(-c3ccc(OC)cc3)n1)CCN([S+](=O)([O-])c1ccccc1)CC2	-3%	/	1%	/	?
O=C(C1CCCCC1)N1Cc2[nH]cnc2C[C@H]1c1nc(-c2ccc3ccccc3c2)no1	-7%[88.5 µM]	-22%[70.6 µM]	?	?	79µM*
CCOc1ccc(CC(=O)N2CCN(c3cc(-c4ccccc4)[nH]n3)CC2)cc1	i	0%	?	i	?
O=C(NCc1ccc(F)cc1)C1CCN(c2cc(C(F)(F)F)ncn2)CC1	i	?	?	i	?
O=C(Cc1ccc(F)cc1)NC1CCN(c2nccc(Nc3ccccc3F)n2)CC1	-2%	/	?	/	?
Cc1nn(CCC#N)c(C)c1[C@@H]1C=C[C@@H](NCc2ccc(C(C)C)cc2)C1	i	-26%[70.6 µM]	71µM*	i	?
Cc1ccc(C(=O)N2CCN(C(=O)c3nc4cccnc4n(C4CC4)c3=O)CC2)cc1	i	/	4%	/	-7%
CC(C)CCN1CCC(O)(c2csc(CN3CCc4ccccc4C3)n2)CC1	-15%[88.5 µM]	5%[70.6 µM]	79µM*	i	100µM*
CC(C)C(=O)Nc1ccc(C2(C(=O)NCc3cccs3)CCCCC2)cc1	i	6%	?	i	32µM*
Cc1ccccc1NC(=O)COc1ccc(-c2nnc3n2CCCC3)cc1	5%	-4%	6%	i	3%
Cc1nn(-c2ccccc2)c2c1C(C(C)C)N(C1CN(C(=O)c3ccccc3)C1)C2=O (centres undefined)	/	/	45µM*	/	?
Cc1csc(NC(=O)[C@@H]2CCC[C@@H](NCC3CC3)CN(C)C(=O)C2)n1	i	-11%[70.6 µM]	1%[172 µM]	i	-18%[174 µM]
Cn1cc(CN2CCN(C(=O)c3ccoc3)CC2)ccc1=O	i	-3%	4%	i	i
CCN1C(=O)C2CC3(CCN(C(=O)Nc4ccc5c(c4)OCCO5)CC3)CN2C1=O (centres undefined)	-2%	0%	-16%	35µM*	-2%
C#CCNC(=O)C1CCN(c2nccc(Nc3ccc(C)cc3)n2)CC1	i	/	50µM*	/	?
Cc1ccc(CNC(=O)C2CCN(C(=O)c3nnn4c3COC(c3ccc(C)cc3)C4)CC2)cc1 (centres undefined)	4%	-1%	1%	i	2%
COc1ccc2[nH]c(C[C@@H]3C[C@@H](C(C)C)[C@H](CN)C=C3C)nc2n1	-5%[88.5 µM]	?	?	i	?
O=C(Nc1ccc(Cl)cc1)N1CCC(C(=O)N2CCC(N3Cc4ccccc4C3=O)CC2)CC1	i	/	?	/	?
SMILES	GPT2 inh	hNpr1 antagonist	HEK cytotox	Luciferase inh	3T3 cytotox
O=C(Cc1ccc(N(Cc2ccc(F)cc2)C(=O)c2ccco2)cc1)Nc1ccc(F)cc1	i	-3%	?	i	32µM*
O=C(NCCc1ccc(Cl)cc1)c1ccc2nnc(-c3ccc(Cl)cc3)n2c1	5%	/	?	/	?
Cc1ccc(-c2noc([C@@H]3C[C@@H](O)CN3Cc3nc4ccccc4n3C)n2)cc1F	2%[88.5 µM]	-3%[70.6 µM]	-7%[172 µM]	i	-28%[174 µM]
CCCC(=O)N1CCN(c2ccnc3ccnn23)CC1	-3%[88.5 µM]	/	2%[172 µM]	/	-9%[138 µM]
CC(C)CNC(=O)c1cc(C2CC2)nc2c1c(C1CCCN1)nn2-c1ccccc1 (centres undefined)	0%	/	22µM*	/	18µM*
COc1cccc(-c2cn3cc(C(=O)NCc4ccccn4)nc3s2)c1	1%	/	?	/	?
